# Rows were chosen to be rich in hits. Some 18% of all compounds tested hit in one or more screens of this group.
# TDP1 cell CPT: DT40-hTDP1 cell growth loss with CPT. chicken DT40 Tdp1-/-;hTDP1 cells + 20 nM CPT, ATP luminescence, 48 h. Potency, µM (top dose mostly 46.2 µM), for inactives: at the top dose activity change, negative = growth inhibition, usual class: inhibitors. hit rate 12% among 420,000; further: potency means the concentration at half of the fitted maximal effect; on the % scale 0 is the no-effect control and ±100 the full control effect; nearly all actives have a fitted effect of over 55% in size
#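 Chicken DT40 Tdp1-/- cells stably complemented with human TDP1 were seeded at 400 cells/well in medium containing 20 nM camptothecin, exposed to pin-transferred compounds, and grown at 37 °C for at least 48 hr. Viability was read as ATP luminescence.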
# TGFb SMAD3 inh: blocks TGF-b signaling; hit rate 1.2% among 410,000; AID 588855; HepG2 CAGA-GFP TGF-b/SMAD3 reporter, GFP fluorescence, 18 h; TGF-beta stimulated, 500 pg/mL final; Potency, µM (highest dose often 46.1 µM), for the others: at the highest dose activity, negative = inhibition, usual class: inhibitors; further: potency means the concentration at half of the fitted maximal effect; on the % scale 0 is the no-effect control and ±100 the full control effect; nearly all actives have a fitted effect of over 65% in size
#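 Per well, imaged GFP fluorescence of HEPG2 CAGA-GFP cells gives the signal; cells get compound, then TGF-beta (500 pg/mL final), 18 h at 37 degrees C; %Activity versus -TGF-beta and +DMSO controls.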
# IL-1B inflam inh: inflammasome signaling inhibition, IL-1 beta readout | THP-1 LPS/ATP IL-1B secretion, AlphaLISA, 16 h; hits give low values | activity change, % at 57.5 µM | hit rate 4.7% among 360,000 | AID 743279; in the data active means activity change below about -50%; inconclusive means mostly about -30% to -49%; further: on the % scale 0 is the no-effect control and ±100 the full control effect
#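 THP-1 cells pretreated 1 hr with compounds (up to 57.5 uM final), then stimulated with LPS (250 ng/mL final) plus ATP (1.25 mM final); secreted IL-1B measured by AlphaLISA after 16 hr, decreased signal indicating inhibition.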
# TDP1 inh: TDP1 (human) enzyme inhibition; recombinant TDP1, AlphaScreen DNA substrate cleavage; Potency, µM (highest dose often 130 µM), inactives show at the top dose activity change, negative = inhibition, hits mostly inhibitors; hit rate 0.28% among 350,000; AID 485290; further: potency means the concentration at half of the fitted maximal effect; on the % scale 0 is the no-effect control and ±100 the full control effect; nearly all actives have a fitted effect of over 40% in size
# Target sequence (Q9NUW8 whole entry, looked up): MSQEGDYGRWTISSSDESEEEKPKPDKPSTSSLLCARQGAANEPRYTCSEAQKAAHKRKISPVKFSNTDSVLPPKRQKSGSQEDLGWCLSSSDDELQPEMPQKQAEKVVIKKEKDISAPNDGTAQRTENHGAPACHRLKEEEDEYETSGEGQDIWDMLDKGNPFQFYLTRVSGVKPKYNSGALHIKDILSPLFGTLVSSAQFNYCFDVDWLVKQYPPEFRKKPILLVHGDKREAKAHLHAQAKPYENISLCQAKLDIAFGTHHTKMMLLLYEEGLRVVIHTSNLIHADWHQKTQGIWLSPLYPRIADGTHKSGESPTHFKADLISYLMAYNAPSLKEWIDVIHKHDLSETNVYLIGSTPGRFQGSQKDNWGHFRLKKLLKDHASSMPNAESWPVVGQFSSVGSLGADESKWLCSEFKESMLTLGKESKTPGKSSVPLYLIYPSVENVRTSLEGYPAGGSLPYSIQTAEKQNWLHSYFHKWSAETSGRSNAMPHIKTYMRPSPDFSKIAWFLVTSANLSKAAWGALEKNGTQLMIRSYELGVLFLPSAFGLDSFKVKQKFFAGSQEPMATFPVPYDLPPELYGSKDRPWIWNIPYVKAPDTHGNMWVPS
#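 E. coli-derived human Tdp1, 1 nM final. Cpd preinc 15 min RT; substrate 15 nM final, 5 min RT; AS bead mix 10 ug/ml final, 10 min RT. Signal loss = tyrosine-FITC cleavage. No-enzyme wells = max signal.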
# HepG2 tox: HepG2 cytotoxicity, counter-screen for TGF-b inhibitors | HepG2 CAGA-GFP viability, ATP luminescence, 18 h | Potency, µM (highest dose often 46.1 µM), for inactives: top-dose activity change, negative = cytotoxicity, actives largely listed as cytotoxic | hit rate 0.76% among 410,000 | AID 588856; further: potency means the concentration at half of the fitted maximal effect
#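 CellTiter-Glo luminescence gave cytotoxicity after 18 hours at 37 degrees C. The cells were HepG2 CAGA-GFP in 1% FBS DMEM, stimulated with 500 pg/mL TGF-beta after compound addition. %Activity was normalised to no-cell wells (complete cell-killing) and DMSO (no toxicity), and curves were fitted and classified.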
# DT40 TDP1 no CPT: qHTS for Inhibitors of human tyrosyl-DNA phosphodiesterase 1 (TDP1): qHTS in cells in absence of CPT; AID 686978, 2013; Potency, µM (highest dose often 46.2 µM), for the others: at the top dose activity change, negative = growth inhibition, actives largely listed as inhibitors; DT40 Tdp1-/- hTDP1 cells, no CPT, ATP luminescence, 48 h; hit rate 15% among 420,000; further: potency means the concentration at half of the fitted maximal effect; on the % scale 0 is the no-effect control and ±100 the full control effect; nearly all actives have a fitted effect of over 55% in size
#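 Camptothecin absent (DMSO only). Human TDP1-complemented DT40 knockout cells, 400 cells/well, 37 °C for minimum 48 hr; ATP measured via CellTiter-Glo, 30 min dark incubation, luminescence.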
# * hit, by the source's call; i = inactive; ? = inconclusive; . = no result shown; [ ] = remark or other dose. Unless noted, the call rests on the fitted dose curve; in most records, active means well fitted curve in the direction sought with a large enough effect; inconclusive means small, poorly fitted or top-dose-only effect, or another doubt; inactive means no such curve, though single readings can be large; an effect the other way counts as inactive or inconclusive.
SMILES,TDP1 cell CPT,TGFb SMAD3 inh,IL-1B inflam inh,TDP1 inh,HepG2 tox,DT40 TDP1 no CPT
Cc1ccc(N(CC(=O)Nc2ccc(Br)cc2)S(=O)(=O)c2cccs2)cc1,-8%,-6%,.,0%,-34%,-23%
CCOC(=O)c1ccc(Oc2c(C)oc3cc(OS(C)(=O)=O)ccc3c2=O)cc1,16µM*,4%,i,-3%,6%,16µM*
O=C(CCSc1ccc(Cl)cc1)c1cccs1,1.8µM*,0%,-106*,1%,-15%,2.3µM*
CCOCCCNC(=O)c1c(NC(=O)c2cc(=O)c3cc(C)c(C)cc3o2)sc2c1CCC2,-13%,7%,.,5%,15%,?
CCc1ccccc1N(CC(=O)NC(C)(C)CC)C(=O)CCC(=O)Nc1nccs1,-14%,1%,11,4%,-1%,-11%
COc1cccc(NC(=O)CN(C)C(=O)c2cc(-c3ccco3)nc3ccccc23)c1,?,2%,-6,-13%[0.505 µM],1%,18µM*
C1NNCC12CNNC2,19%,.,.,.,.,-7%
CCn1cc(C(=O)N2CCN(c3ccc(C)cc3)C(C)C2)c(=O)c2cc(S(=O)(=O)N3CCCC3)ccc21 (configuration not stated),?,-4%,.,0%,-31%,?
CCC(=O)N1CCc2cc(S(=O)(=O)Nc3ccccc3C)ccc21,-25%,6%,-18,.,-15%,?
O=C(Nc1cccc(-n2cccn2)c1)C1CCCN(Cc2cccc(F)c2F)C1 (configuration not stated),23µM*,0%,9,2%,-27%,21µM*
CC(OC(=O)c1cc2ccccc2cc1O)C(=O)Nc1ccc(S(N)(=O)=O)cc1 (configuration not stated),-12%,?,0,3%,-14%,-23%
Cc1nn(-c2ccccc2)c2c1C1(C(=O)N3c4c(cccc41)C(C)CC3(C)C)C(C#N)=C(N)O2 (configuration not stated),?,?,-26,8%,-33%,?
O=C(Nc1nonc1-c1ccc(Br)cc1)c1ccco1,-20%,-10%,.,0%,-25%,-22%
CCOc1ccc(OCCOCCn2c(-c3ccc(Cl)cc3)nc3ccccc3c2=O)cc1,-4%,-9%,.,.,-13%,?
Cc1ccc(NC(=S)NCCSc2ccc(Cl)cc2)c(C)c1,?,0%,-6,3%,0%,?
Brc1cc(Oc2cc(Br)c(Br)c(Br)c2Br)c(Br)c(Br)c1Br,.,.,.,15%,.,.
CCOc1ccc(NC(=O)CN(C)C(=O)c2ccc(-c3ccc(C(C)=O)cc3)o2)cc1OCC,-7%,2%,-14,.,-13%,-20%
Cc1ccc(-c2nn3c(C)nnc3s2)cc1NC(=O)c1ccc(-c2cccc(Cl)c2)o1,23µM*,?,104,-1%,-60%,18µM*
CC(=O)Nc1ccc2nc3c(=O)n(C)c(=O)n(C)c3nc2c1C,3%,11%,.,-1%,-3%,6%
CCOC(=O)c1cc(-c2ccc(N3CCOCC3)cc2)nn1-c1ccccc1,21µM*,-8%,22,-2%,2%,12µM*
CCOc1ccccc1NC(=O)CN(c1ccc(C)cc1)S(=O)(=O)c1c(C)n[nH]c1C,?,?,-95*,5%,-113%,?
CCCc1ccc2oc(C(=O)N(Cc3nccn3C)C(C)C)c(C)c2c1,5.2µM*,?,-7,6%,6%,2.1µM*
CCN(Cc1ccccc1)C(c1cc2cc(C)cc(C)c2[nH]c1=O)c1nnnn1CCOC (configuration not stated),?,38%,-52*,0%,-4%,?
c1ccc(-c2csc(Nc3ccc4c(c3)OCCO4)n2)cc1,15µM*,20%,0,5%,-8%,?
O=C(C1CC1)N1CCc2cc(S(=O)(=O)NCc3ccccc3)ccc21,23µM*,10%,11,1%,6%,?
SMILES,TDP1 cell CPT,TGFb SMAD3 inh,IL-1B inflam inh,TDP1 inh,HepG2 tox,DT40 TDP1 no CPT
O=C(NC1CC(=O)N(c2ccc(Cl)cc2)C1)c1cc2ccccc2o1 (configuration not stated),-1%,-1%,.,3%,10%,-19%
O=C1CC(=C2c3ccccc3-c3ccccc32)C(=O)N1CCCCN1CCN(c2ccccc2)CC1,18µM*,-18%,-26,9%,-18%,16µM*
CCc1nc2ccc(C(=O)NCCCN3CCN(c4ccc(F)cc4)CC3)cc2nc1CC,?,-12%,2,.,-18%,?
O=C(NCc1ccccn1)C1CCCN(S(=O)(=O)c2cc(Cl)ccc2Cl)C1 (configuration not stated),9.2µM*,?,-104*,.,-59%,8.2µM*
CCOc1ccccc1C1CC(=O)NC(C)=C1C(=O)OC1CCCCCC1 (configuration not stated),21µM*,?,.,-4%[12.3 µM],16µM*,16µM*
O=C1Nc2ccc(Br)cc2C1(O)c1ccc(F)cc1 (configuration not stated),-21%,-13%,26,.,-20%,?
CC(C)C[C@H]1CNC(=S)N1CC1CCN(CCCC2CCCC2)CC1,?,?,?,.,-27%,?
COc1cc(OC)cc(C(=O)NCC(=O)Nc2ccc(-c3ccccc3)cc2)c1,16µM*,?,39,3%,0%,18µM*
O=C(Cc1ccc([N+](=O)[O-])cc1)NCc1ccccn1,4.6µM*,8%,27,4%,-6%,2.9µM*

# High-throughput results deposited in PubChem by National Center for Advancing Translational Sciences (NCATS).
